This note sets out measurements from PubChem BioAssay.

SMILES strings stand for the structures. Active and inactive are the calls of the source.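 How the source made its calls, unless noted: active means fluorescence slope after compound addition differing from the mean of all screened samples at 99.7% confidence, in either direction; inactive means the rest.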

Test [1] can be described thus: inhibitors of TNFa-induced NFkB p65 translocation, primary screen, imaging, HUVEC, MLSMR starter and 10KST1 sets (AID 438;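 active means inhibition above 20% together with a positive visual image hit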;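 further: compound added about 3h40 before a 20 min TNFalpha stimulation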;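 on inhibition: signal is the nuclear over cytoplasmic p65 intensity ratio per well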). As to conditions: HUVEC TNFa-induced p65 nuclear translocation; cell count: measured here: nuclei count (cytotoxicity indicator), at 2.08 µM; inhibition: at 2 µM, stronger effect = higher value, 0% TNFa-plus-vehicle, 100% no-TNFa wells.
The nature of test [2]: inhibitors of mutant huntingtin aggregation, primary screen, imaging, exon1htt(103Q)mCFP cells, high-content imaging (AID 483;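 active means visual image review flags a hit and inhibition of aggregation exceeds 20%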;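 further: compound exposure lasted 3 days before fixation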;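 on nuclei count: percent of the per-plate median nuclei count of sample wells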). As to conditions: exon1htt(103Q)mCFP cell line, aggregate imaging, at 2 µM; inhibition of aggregation: stronger effect = higher value; nuclei count: measured here: cell count, toxicity.
Test [3] can be described thus: inhibitors of E-selectin induction by TNFa, primary screen, imaging, HUVEC, immunofluorescence, MLSMR starter and 10KST1 sets (AID 487;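 active means visually confirmed hit in the image check and inhibition above 20%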;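 on inhibition: signal is fraction of cell area covered by stained E-selectin grains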;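 on nuclei count: 100% = median nuclei count of all wells on the same plate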). As to conditions: HUVEC TNFalpha-induced E-selectin immunofluorescence imaging, at 2 µM; inhibition: stronger effect = higher value; nuclei count: measured here: cell number, toxicity.
Test [4] has as its target Voltage-gated potassium channel subunit beta-2 (Rattus norvegicus) (UniProt P62483). The test is described as follows: KvBeta enzyme negative modulators, primary screen, biochemical, NADPH fluorescence (AID 622;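 active means fluorescence slope higher than the sample average by over 3 SD, cut at about -0.22 in these data, passing the limit was not always enough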;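 further: slope of raw intensity against log time taken from 70 to 1610 s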). As to conditions: recombinant KvBeta, 4-cyanobenzaldehyde reduction, at 10 µM, stronger effect = higher value.
For test [5] the target is unchanged. The test is described as follows: KvBeta positive modulators, primary screen, biochemical, NADPH fluorescence (AID 623;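 active means NADPH fluorescence slope more negative than the mean of all samples by about 3 SD, 99.7% confidence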;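 further: fluorescence intensity change per second fitted from 20 to 320 s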). As to conditions: Recombinant KvBeta, NADPH fluorescence decrease slope, 10 min; at 10 µM; stronger effect = lower value.
For test [6], the target named is Alpha-2C adrenergic receptor (Homo sapiens) (UniProt P18825). The test is described as follows: modulators of alpha2C/GIRK thallium flux, primary screen, cell-based, HEK293 alpha2C/GIRK1/2 (AID 624).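 Further: slope of fluorescence ratio to pre-addition baseline per second over 15 to 24 s.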 As to conditions: thallium flux BTC fluorescence, at 10 µM, actives lie on both sides.
Alpha-2C adrenergic receptor (Homo sapiens), sequence (P18825 whole entry, looked up): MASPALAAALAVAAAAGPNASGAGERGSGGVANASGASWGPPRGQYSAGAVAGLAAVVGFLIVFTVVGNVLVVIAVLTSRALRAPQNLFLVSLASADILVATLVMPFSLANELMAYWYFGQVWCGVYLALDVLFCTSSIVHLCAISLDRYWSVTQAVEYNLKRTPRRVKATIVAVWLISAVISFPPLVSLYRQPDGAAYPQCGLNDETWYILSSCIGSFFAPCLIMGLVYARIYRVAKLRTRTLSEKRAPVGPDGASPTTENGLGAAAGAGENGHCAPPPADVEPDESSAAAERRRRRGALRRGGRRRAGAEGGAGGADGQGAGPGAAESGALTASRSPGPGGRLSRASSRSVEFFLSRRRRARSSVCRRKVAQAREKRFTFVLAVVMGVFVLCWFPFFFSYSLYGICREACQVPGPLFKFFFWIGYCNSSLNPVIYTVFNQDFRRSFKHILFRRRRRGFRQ
Test [7] is described as follows: inhibitors of Sendai virus-induced IRF3 signaling, primary screen, TLR/RLR signaling modifier project, cell-based, Sendai virus stimulus, luciferase, 10K MLSCN set (AID 602276;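 active means inhibition at or above 50% at 10 µM; inactive means inhibition below 50%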;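 further: firefly luciferase from ISG56 promoter only with Renilla not read in this screen; 0% = Sendai virus plus DMSO and 100% = medium plus DMSO without virus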). As to conditions: HEK293 RL24 IRF3 luciferase reporter, at 10 µM, stronger effect = higher value. (Reporter assays use an easily measured gene product as a stand-in for the process of interest.)
The nature of test [8]: inhibitors of poly I:C-induced TLR3 signaling, primary screen, cell-based, poly I:C stimulus, luciferase, 10K MLSCN set (AID 602277;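 active means inhibition of the reporter signal at or above 50%; inactive means inhibition below 50%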). As to conditions: HEK293-TLR3 RL24 IRF3 luciferase reporter, at 10 µM, stronger effect = higher value.

Voltage-gated potassium channel subunit beta-2 (Rattus norvegicus), sequence (P62483 whole entry, looked up): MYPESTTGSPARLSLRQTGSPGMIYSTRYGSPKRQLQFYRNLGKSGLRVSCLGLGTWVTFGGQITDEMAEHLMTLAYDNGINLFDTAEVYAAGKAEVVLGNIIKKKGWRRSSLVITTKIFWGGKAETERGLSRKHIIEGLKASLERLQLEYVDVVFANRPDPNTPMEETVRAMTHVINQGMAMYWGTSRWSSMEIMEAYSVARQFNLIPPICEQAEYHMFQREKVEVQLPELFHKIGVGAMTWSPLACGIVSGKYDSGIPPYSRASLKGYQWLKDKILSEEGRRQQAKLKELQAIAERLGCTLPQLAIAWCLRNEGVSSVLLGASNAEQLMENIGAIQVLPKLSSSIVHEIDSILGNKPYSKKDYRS

The inhibition is the change of the read-out against control, counted positive when it falls. Take `CC(C)(C)NC(=O)CN(C(=O)C1CSC(=O)C1)c1ccc2c(c1)OCCO2` (centres undefined): the cell count in test [1] came to 612. The inhibition in test [1] was 2.9% (inactive); in test [3], 7.1% (inactive); in test [7], -11.9% (inactive); in test [8] it was -7.89% (inactive). Besides, the inhibition of aggregation in test [2] was 7.5% (inactive). Further, the figures for the nuclei count in test [2] and in test [3] were 95.8% and 108%, respectively. Besides, the fluorescence slope in test [4] was -0.362 (inactive). Further, the NADPH fluorescence slope in test [5] is -6.7e-05 (inactive). For the same molecule, the slope in test [6] was 0.00456 (inactive).

For the molecule `O=c1oc2c3c4c(cc2cc1-c1nc2ccccc2[nH]1)CCCN4CCC3`, the cell count in test [1] is 451. The inhibition is 5.9% (inactive) in test [1], -25.7% (inactive) in test [3], -24.1% (inactive) in test [7] and -107% (inactive) in test [8]. Further, the inhibition of aggregation in test [2] is 94.7% [may fluoresce] (active). Besides, the nuclei count in test [2] worked out at 112%; in test [3], 121%. Moreover, the fluorescence slope in test [4] is -0.308 (inactive). For the same molecule, in test [5], the NADPH fluorescence slope was 1.6e-05 (inactive). For the same molecule, the slope in test [6] was 0.00239 (inactive).

As for `CN(Cc1cccs1)CC(O)COCc1ccco1` (centres undefined), in test [1], the cell count came out at 407. Further, the inhibition in test [1] was 6% (inactive); in test [3], -28.9% (inactive); in test [7] it was 11.5% (inactive); in test [8], 23.9% (inactive). In test [2], the inhibition of aggregation was -40.7% (inactive). In addition, the nuclei count in test [2] was 116%; in test [3], 113%. Further, the fluorescence slope in test [4] was -0.591 (inactive). In addition, in test [5], the NADPH fluorescence slope was -4.7e-05 (inactive). For the same molecule, in test [6], the slope was 0.00778 (inactive).

On to `Cc1ccc(S(=O)(=O)CC2CSc3nnc(C)c(=O)n32)cc1` (centres undefined), for which the cell count in test [1] was 432. Moreover, the inhibition in test [1] is -3.3% (inactive); in test [3], -36.1% (inactive); in test [7] it was 12.3% (inactive); in test [8] it was 31.9% (inactive). In test [2], the inhibition of aggregation is 3.8% (inactive). For the same molecule, the nuclei count in test [2] is 91.3%; in test [3] it was 173%. In test [4], the fluorescence slope is -0.38 (inactive). The NADPH fluorescence slope in test [5] was -5.3e-05 (inactive). In addition, the slope in test [6] was 0.00213 (inactive).

`CN1CCN(c2nc(-c3ccncc3)nc3ccccc23)CC1`: the cell count in test [1] stood at 324. Moreover, the inhibition in test [1] is -13.1% (inactive); in test [3], -133% (inactive); in test [7], 11.9% (inactive); in test [8], 15.9% (inactive). Besides, the inhibition of aggregation in test [2] is -19.7% (inactive). Besides, the nuclei count in test [2] is 51.3%; in test [3], 120%. In addition, the fluorescence slope in test [4] is -0.41 (inactive). In addition, the NADPH fluorescence slope in test [5] was -3.7e-05 (inactive). The slope in test [6] was 0.00562 (inactive).

As for `COC(=O)c1cc(=O)n(Cc2ccc3c(c2)OCO3)c(=Nc2ccccc2)s1`, in test [1], the cell count worked out at 575. Moreover, the inhibition was 2.9% (inactive) in test [1], -30.3% (inactive) in test [3], 12.2% (inactive) in test [7] and 27.1% (inactive) in test [8]. Besides, in test [2], the inhibition of aggregation was 8.9% (inactive). Further, the nuclei count in test [2] was 124%; in test [3] it was 107%. Besides, the fluorescence slope in test [4] is -0.545 (inactive). For the same molecule, the NADPH fluorescence slope in test [5] was -3.4e-05 (inactive). In test [6], the slope is 0.00623 (inactive).

With `COc1cccc(NC(=O)CSc2nnc(Cc3cccn3C)n2-c2ccc(F)cc2)c1`, the cell count in test [1] was found to be 567. Besides, the inhibition in test [1] is -3.3% (inactive); in test [3], 26.6% (inactive); in test [7] it was -1.59% (inactive); in test [8], 15.6% (inactive). Moreover, the inhibition of aggregation in test [2] was 38.3% (inactive). Also, the results for the nuclei count in test [2] and in test [3] were 85.3% and 110%, respectively. In addition, the fluorescence slope in test [4] is -0.594 (inactive). In addition, in test [5], the NADPH fluorescence slope was -2.4e-05 (inactive). For the same molecule, the slope in test [6] was 0.00609 (inactive).

As to `O=c1c2ccccc2nc(SCc2cn3ccsc3n2)n1-c1ccc(F)cc1`, the cell count in test [1] turned out to be 607. The inhibition in test [1] is 6.1% (inactive); in test [3], 59.6% (active); in test [7], 23.9% (inactive); in test [8], 22.8% (inactive). Moreover, the inhibition of aggregation in test [2] is 9% (inactive). Moreover, the nuclei count in test [2] came out at 103%; in test [3], 71.6%. Besides, the fluorescence slope in test [4] is -0.626 (inactive). Also, the NADPH fluorescence slope in test [5] was 1.8e-05 (inactive). Further, the slope in test [6] is 0.00521 (inactive).

With `CC(C)CCNC(=O)C(c1ccco1)N(CC1CCCO1)C(=O)Cn1nnc2ccccc21` (centres undefined), in test [1], the cell count is 393. The inhibition in test [1] was 10.3% (inactive); in test [3], -72.5% (inactive); in test [7], 8.01% (inactive); in test [8], 16.4% (inactive). In addition, in test [2], the inhibition of aggregation is 5.4% (inactive). Moreover, the results for the nuclei count in test [2] and in test [3] were 104% and 103%, respectively. In test [4], the fluorescence slope is -0.612 (inactive). Moreover, the NADPH fluorescence slope in test [5] was -4.6e-05 (inactive). Further, the slope in test [6] was 0.00382 (inactive).

Take `CCc1cccc(NC(=O)Cn2cc3c(n2)CCCC3)c1`: the cell count in test [1] was determined as 759. In addition, the inhibition in test [1] is -2.8% (inactive); in test [3], -27.9% (inactive); in test [7], 13.7% (inactive); in test [8] it was 26.6% (inactive). In addition, the inhibition of aggregation in test [2] was 7.5% (inactive). Further, the nuclei count in test [2] was found to be 101%; in test [3], 113%. In addition, the fluorescence slope in test [4] is -0.506 (inactive). Also, in test [5], the NADPH fluorescence slope was -2.1e-05 (inactive). For the same molecule, the slope in test [6] is 0.0103 (active).

Take `CCCOc1cccc(NC(=O)c2c(-c3ccccc3)noc2C)c1`: the cell count in test [1] worked out at 515. For the same molecule, the inhibition in test [1] was 2% (inactive); in test [3], -32% (inactive); in test [7] it was 12.6% (inactive); in test [8] it was 18% (inactive). Moreover, in test [2], the inhibition of aggregation was 7.5% (inactive). Further, the nuclei count in test [2] stood at 92.7%; in test [3], 116%. For the same molecule, the fluorescence slope in test [4] was -0.534 (inactive). Also, the NADPH fluorescence slope in test [5] was 5.8e-06 (inactive). Besides, in test [6], the slope was 0.00598 (inactive).

For `CCOC(=O)c1ccc(NC(=O)CSc2nnc(COc3ccccc3)n2C)cc1`, the cell count in test [1] turned out to be 393. Also, the inhibition in test [1] is 2.5% (inactive); in test [3] it was -25.8% (inactive); in test [7] it was -1.67% (inactive); in test [8], 29% (inactive). For the same molecule, in test [2], the inhibition of aggregation was -6.7% (inactive). For the same molecule, the results for the nuclei count in test [2] and in test [3] were 97.5% and 122%, respectively. For the same molecule, in test [4], the fluorescence slope was -0.455 (inactive). Also, in test [5], the NADPH fluorescence slope was -5e-05 (inactive). For the same molecule, the slope in test [6] was 0.00289 (inactive).

As to `CCn1c(CSc2nnc(-c3cccnc3)n2-c2ccccc2C)nc2cc(C(=O)O)ccc21`, the cell count in test [1] was found to be 463. The inhibition in test [1] was -13.1% (inactive); in test [3], -22.2% (inactive); in test [7], 2.24% (inactive); in test [8], 9.03% (inactive). Besides, the inhibition of aggregation in test [2] is 5.1% (inactive). In addition, the nuclei count was determined as 101% in test [2] and 161% in test [3]. In addition, in test [4], the fluorescence slope was -0.509 (inactive). Also, the NADPH fluorescence slope in test [5] is -0.000162 (inactive). The slope in test [6] is 0.00507 (inactive).

As to `C=CCNc1oc(-c2cccc3ccccc23)nc1C#N`, in test [1], the cell count came out at 365. The inhibition in test [1] was -0.4% (inactive); in test [3], -110% (inactive); in test [7], -4.72% (inactive); in test [8] it was -35.7% (inactive). The inhibition of aggregation in test [2] is 9.2% (inactive). Also, the figures for the nuclei count in test [2] and in test [3] were 98.8% and 97.4%, respectively. In addition, in test [4], the fluorescence slope was -0.0687 (active). In addition, the NADPH fluorescence slope in test [5] is 1.5e-06 (inactive). Further, the slope in test [6] was 0.00477 (inactive).
